From PubChem BioAssay AID1650 (Southern Research Specialized Biocontainment Screening …, 2009) come the findings set out here.

Usually viability stands for a read-out of living cells in per cent, often relative to untreated cells.

Structures are written as SMILES. Results with a measured potency or affinity are listed apart. A number with no mark means an inactive call. How the calls were made is not given here.

The test can be described thus: host cell cytotoxicity of antiviral hits, dose response, cytotoxicity control for West Nile virus antiviral project, secondary assay (AID 1650). The note with it: Mammalian host cell viability, cytotoxicity counter-screen; series mostly up to 10 µM; viability: at the top concentration. On the technique in general: The purpose of a counterscreen is to sort out artefacts and off-target activity.
For `Cc1cc(C)cc(SCc2noc(C(=O)NCCN(C)C)c2C(=O)NCCN(C)C)c1`, the “viability” value was 86.1%. The result for `CCOc1ccc(NCc2cc3c(C(C)(C)C)nn(-c4ccccc4)c3[nH]c2=O)cc1` reads 88.3%; that for `CCOc1ccc(NC(=O)Cn2c(=O)n(CCCC(=O)NC3CCN(Cc4ccccc4)CC3)c(=O)c3ccccc32)cc1`, 86.5%; that for `O=C(NCCCN1CCOCC1)c1cc2c([nH]c3ccccc32)c(-c2cccc(Br)c2)n1`, 74.5% [at 20 µM]. Turning to `Cc1cc(C)cc(N(CC(=O)NCc2ccco2)S(=O)(=O)c2c(C)noc2C)c1`, the “viability” value was 80.5%. As for `Cc1ccc(COc2cccc(/C=N/NC(=O)c3nnn(-c4nonc4N)c3C)c2)cc1`, the “viability” value was 70.3% [at 20 µM].

In the case of `CCOC(=O)C(CC)(CC)C(=O)/C=C/c1cccc(Br)c1`, the “viability” value is 90.1%. In the case of `CCN(CC)CCCC(C)NC(=O)c1c(NC(=O)c2ccccc2)sc2c1CCCC2` (centres undefined), the “viability” value was 84.3%. With `Cc1ccc(S(=O)(=O)NCc2ccc(C(=O)NCCCN3CCC(Cc4ccccc4)CC3)cc2)cc1`, the “viability” value is 82.9% [at 20 µM].
